For 37 compounds, growth results are on record in PubChem BioAssay (NCI).

In the test the test system is HL-60(TB) leukemia. Nature of the test: NCI-60 one-dose screen, 48 h (100 = growth as untreated, 0 = no growth, -100 = all killed). The settings on record: 10 µM unless noted.

Compounds without any hit were thinned out: in the full panel of roughly 83,000, 20% have a hit.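 Each cell line was grown in a 96-well plate and treated with one concentration of compound for 48 hours. Values below 10 were considered active.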 A number with no mark means an inactive call. Active and inactive are the calls of the source.

On to `COC(=O)[C@@]12CC[C@@H](C)[C@]3(C[C@@H](c4ccoc4)OC3=O)[C@H]1CC[C@@H]1O[C@@]12C`, for which the growth was 104%.
Consider `c1ccc2c(-c3cnn4cc(-c5ccc(N6CCNCC6)cc5)cnc34)ccnc2c1`, for which the growth was -55.7% (active).
As to `Cc1ccc(C(=O)c2ccc(CC(=O)N/N=C/c3ccc(O)cc3O)n2C)cc1`, the growth is 4.48% (active).
For `C[C@@H](C[C@H](CC1CC1)c1ccccc1)c1ccc2ccccc2c1`, the growth is 107%.
Turning to `O=c1cc/c(=N\Nc2ccccc2)c(=O)/c1=N/Nc1ccccc1`, the growth was 138%.
Take `CCOC(=O)c1cc(C(=O)c2ccc(O)c(O)c2)n2ccc(-c3ccn4c(C(=O)c5ccc(O)c(O)c5)cc(C(=O)OCC)c4c3)cc12`: the growth is 73.8%.
As for `C#CCNC(=S)N/N=C(\C)c1ccccn1`, the growth was -18.6% (active).
In the case of `COc1ccc(-c2nc3c(c(C)nn3-c3ccc(F)cc3)c(=O)[nH]2)cc1`, the growth was 70%.
Then `Cc1cc(-c2nnc(/C=C/c3ccc4c(c3)OCO4)o2)n[nH]1`, with 10.6%.
For the compound `O=S(=O)(NCCNc1cc(-c2c(-c3cccc(O)c3)nc3sccn23)ccn1)c1ccc(Br)cc1`, the growth is 77.6%.
With `N=C1c2nc3n(c2C(=O)c2nc4n(c21)CCCCC4)CCCCC3`, the growth was 103%.
With `CC/C(=C(/c1ccc(O)cc1)c1ccc(OCCN2CCCCCC2)cc1)c1ccc(Cl)cc1`, the growth is 53.9%.
As for `COc1cc(NC2CCCCC2O)c2nc(-c3ccc(Cl)cc3)ccc2c1` (configuration not stated), the growth was 81.9%.
Turning to `O=C1/C(=C\c2cccnc2)SC(=S)N1CCc1ccc(O)cc1`, the growth was 18%.
With `CCOC(=O)C1=C(CSC(=S)N(C2CCCCC2)C2CCCCC2)N(C)C(=O)NC1c1ccccc1` (configuration not stated), the growth is 15.3%.
For the compound `CCn1cc(C(=O)N/N=C/c2ccc(Br)cc2)c(=O)c2cc(F)c(N3CCNC(C)C3)c(F)c21` (configuration not stated), the growth was 48.7%.
Then `Oc1ccc(CNNc2ccnc3c(O)cccc23)c2cccnc12`, with -7.85% (active).
For the compound `CCCCCCCCCCCCCCCC1=NCC[N+]1(CCO)CCO`, the growth is 44.9%.
On to `Cc1cc2c(-c3nc4ccccc4[nH]3)c(O)c(O)cc2c(O)c1-c1c(C)cc2c(-c3nc4ccccc4[nH]3)c(O)c(O)cc2c1O`, for which the growth is -11.2% (active).
On to `C=C(C[C@@](O)(C(=O)Oc1ccccc1)C(=O)C1CCCCC1)c1ccccc1`, for which the growth is 112%.
For `COc1cc2nc(-c3ccc(Cl)cc3)cc(OCCCN3CCOCC3)c2cc1OC`, the growth is 27%.
Then `CC[C@]1(O)C[C@H]2CN(CCc3c([nH]c4ccccc34)[C@@](C(=O)OC)(c3cc4c(cc3OC)N(C=O)[C@H]3[C@@](O)(C(=O)OC)[C@H](OC(C)=O)[C@]5(CC)C=CCN6CC[C@]43[C@@H]65)C2)C1`, with -25.1% (active); and `COc1cnc2c(c1)C(=O)c1c-2n(CCCN2CCC(N)CC2)c(=O)c2cc([N+](=O)[O-])ccc12`, with 44.3%; and `O=C(/C=C/c1cc(CN2CCOCC2)c(O)c2ncccc12)c1cc(CN2CCOCC2)c(O)c2ncccc12`, with 22%.
Turning to `CCN(CC)CCOc1ccc(C2=C(c3ccccc3)CCc3cc(OC)ccc32)cc1`, the growth is -54.4% (active).
In the case of `Nc1nc(Nc2cccnc2)sc1C(=O)c1ccccc1F`, the growth was -35.6% (active).
In the case of `CN(Cc1ccccc1)c1nc(Cl)c(C2CC(c3ccc4c(c3)OCO4)=NN2c2cc(Cl)cc(Cl)c2)s1` (configuration not stated), the growth is 105%.
`CN(C)CCN1C(=O)c2cccc3c(/C=C/CN4C(=O)c5cccc6cccc(c56)C4=O)ccc(c23)C1=O`: the growth is 12.9%.
Then `Cc1nc2ccccc2c(/C=C/c2ccc(Cl)cc2)c1C(=O)/C=C/c1cccs1`, with 59.5%; and `CCCCCCCCCC1=NC(C)(C)CN1C(C)(C)CO`, with -20.8% (active).
As to `CCN(CC)CC[n+]1cc2cc(OC)c(OC)cc2c2ccc3cc4c(cc3c21)OCO4`, the growth is -33.5% (active).
Consider `CCCCCC#CC(=O)O`, for which the growth is 97.4%.
Consider `COc1ccc2nc(N=Nc3c(O)ccc4ccccc34)sc2c1`, for which the growth was 4.48% (active).
On to `CCc1oc2ccccc2c1C(=O)c1cc(I)c(O)c(I)c1`, for which the growth is 10.1%.
For the compound `O=C(Nc1cccc(-n2cc(-c3ccncc3)c(-c3ccc(O)c(Cl)c3)n2)c1)c1cc(C(F)(F)F)cc(C(F)(F)F)c1`, the growth is 58.9%.
As to `Cc1ccc(C)c(-c2csc(Nc3ccc(C)c(C)c3)n2)c1`, the growth is 34.4%.
For the compound `COc1ccc(NC(=O)C2CC3C=CC2C3)c([N+](=O)[O-])c1` (configuration not stated), the growth was 86.2%.
